The values that follow come from PubChem BioAssay AID720650 (Broad Institute, 2013).

A number with no mark means an inactive call. Calls of active or inactive are those of the source. The rule behind the calls is not given here.

This test in a line: C difficile toxins, biochemical counterscreen, UDPG substrate absence, confirmatory dose response (AID 720650). The conditions noted are these: series mostly up to 19.5 µM. (Counterscreens check selectivity or assay interference.)
As a reminder, the AC50 is the concentration at which the activity in the assay is half-maximal. Take `O=C(C[C@@H]1CC[C@@H]2[C@H](COC[C@H](O)CN2C(=O)c2ccccn2)O1)NC1CCC1`: the AC50 result was “inactive”. For `CCCC(=O)Nc1ccc2c(c1)OC[C@H](C)N(CC1CCCC1)C[C@H](C)[C@@H](OC)CN(C)C2=O`, the AC50 entry was “inactive”. On to `COc1ccc(SC[C@H](C)CN2CC[C@H](NC(=O)OCc3ccccc3)CCC2=O)cc1`, for which the AC50 result was “inactive”.

Consider `CCOC(=O)c1sc(=S)[nH]c1C`, for which the AC50 was above 39 µM. Regarding `O=c1[nH]c(/C=C\c2ccc(O)c(Cl)c2)nc(O)c1[N+](=O)[O-]`, the AC50 was 20 µM (active).

Take `ClCC(CNCc1ccccc1)c1ccccc1` (centres undefined): the AC50 result is “inactive”.

`O=c1[nH]c(CN2CCOCC2)nc2cc(Cl)ccc12`: the AC50 result was “inactive”. As to `COc1cc(/C=C/C(=O)OCC(=O)NCc2ccco2)ccc1O`, the AC50 entry is “inactive”.

Regarding `Cc1onc(-c2ccccc2Cl)c1C(=O)Nc1cnn(Cc2ccccc2)c1`, the AC50 entry is “inactive”. As for `Cc1cc(C)c2sc(NNC(=O)C3COc4ccccc4O3)nc2c1` (centres undefined), the concentration at half-maximal activity (AC50) was 0.645 µM (active). Take `CC(=O)N/C(=C\c1ccccc1)C(=O)Nc1ccc(O)cc1`: the AC50 was 17 µM (active). Consider `Cc1nc(SCC(=O)N2CCNC2=O)c(C#N)c(C)c1C`, for which the AC50 entry was “inactive”. In the case of `COc1cc(/C=C/C(=O)OCC(=O)Nc2ccc(S(N)(=O)=O)cc2)ccc1O`, the AC50 entry is “inactive”.

With `O=C(O)c1cc(NS(=O)(=O)c2ccc(NC3CCCCC3)c([N+](=O)[O-])c2)cc(C(=O)O)c1`, the AC50 entry is “inactive”. Turning to `COc1ccccc1-c1cn[nH]c1-c1ccc(O)cc1O`, the AC50 is above 39 µM.

Regarding `CCn1c(SCC(=O)OC)nnc1-c1ccccc1`, the AC50 result is “inactive”. `CCOC(=O)c1sc2nc(OCCN3CCOCC3)cc(C)c2c1N`: the AC50 result was “inactive”. As to `Cc1cc(C)nc(SCC(=O)c2ccc(O)c(O)c2)n1`, the AC50 entry was “inactive”. On to `COCC(=O)N1CC[C@H]2[C@@H]1c1cc(-c3ccc(OC)cc3)ccc1N(C)[C@H]2CO`, for which the AC50 is 7.62 µM (active).

Take `O=[N+]([O-])c1ccc(S(=O)(=O)Nc2nc(-c3ccccc3)cs2)cc1`: the AC50 entry was “inactive”. As to `COc1ccc(/C=C2\CCC(C3CCCC3)C2=O)cc1` (centres undefined), the AC50 result was “inactive”. On to `COc1ccccc1CNC(=O)CN(c1ccc(C)cc1)S(=O)(=O)c1c(C)n[nH]c1C`, for which the AC50 result was “inactive”. The figure for `CC(=O)C1=CCC(c2ccc(C)cc2)N(S(=O)(=O)c2ccc(C)cc2)C1` (centres undefined) is above 39 µM; for `CNC(=O)C[C@H]1CC[C@@H]2[C@@H](COc3ccc(NC(=O)c4ccc(OC)cc4)cc3C(=O)N2C)O1` it is “inactive”; for `CCC(=O)N1CC[C@@H]2[C@H]1c1cc(-c3ccccc3)ccc1N(C)[C@H]2CO` it is 4.44 µM (active). Turning to `COc1ccc(-c2cn3cc(C)ccc3n2)cc1F`, the AC50 is above 39 µM. On to `COc1ccc(CNC(=O)C2=CC(c3ccc(OC)cc3)=NS(=O)(=O)N2C)cc1`, for which the AC50 result is “inactive”. Turning to `O=C(CSc1ccccc1)Nc1cc(S(=O)(=O)N2CCOCC2)ccc1N1CCOCC1`, the AC50 result was “inactive”. Consider `CN(C)c1ccc(/C=C/c2cccc[n+]2[O-])cc1`, for which the AC50 result is “inactive”. Take `COc1ccc(Cl)cc1NC(=O)Cn1c(NCCO)nc2ccccc21`: the AC50 result was “inactive”. With `Cc1ccc(NC(=O)OC(C)N2CCCCC2)cc1NC(=O)OC(C)N1CCCCC1` (centres undefined), the AC50 entry is “inactive”.

In the case of `NC(=O)Nc1ccc(Nc2ccccc2)cc1`, the AC50 is above 39 µM. As to `Cn1c(=O)c2[nH]c(=S)n(Cc3ccccc3)c2n(C)c1=O`, the AC50 is 14.4 µM (active). For `Cc1ccc(Oc2c(CO)c(-c3ccccc3)nn2C)cc1`, the AC50 entry is “inactive”. For `C/C(=N\Nc1cc(N2CCOCC2)ncn1)c1ccc(O)cc1`, the AC50 entry is “inactive”. In the case of `CCNC(=O)C[C@H]1CC[C@@H]2[C@@H](COc3ccc(NC(=O)c4cccc(OC)c4)cc3C(=O)N2C)O1`, the AC50 is above 39 µM.

`CCCCN(C)c1c(C)nc2ccc(C(=O)NCc3cccs3)cn12`: the AC50 was 20.4 µM (active). As to `COc1ccc(CC(=O)C2C(=O)N(C)c3ccccc32)cc1OC` (centres undefined), the AC50 entry is “inactive”. For `O=C(C[C@@H]1C[C@@H]2c3cc(NC(=O)c4ccc5c(c4)OCO5)ccc3O[C@@H]2[C@@H](CO)O1)NCc1cccc(F)c1`, the AC50 result is “inactive”.
